# Compound activity as filed in PubChem BioAssay.
# In the library only some 13% were active in any assay of this set; here they are far more common.
# USP30 inh – human USP30 deubiquitinase inhibition | purified USP30, Ub-rhodamine cleavage fluorescence | actives 5.3% (n = 47,000) | inhibition, % at 25 µM | Q70CQ3
# USP10 block – blocks human USP10 ubiquitin-rhodamine cleavage. Q14694. purified USP10, Ub-rhodamine fluorescence, 60 min. inhibition, % at 20 µM. actives 1.1% (n = 47,000). AID 1645856
# USP28 inh – inhibitors of human USP28 deubiquitinase; purified USP28, Ub-rhodamine cleavage fluorescence, 30 min; inhibition, % at 25 µM; actives 3% (n = 47,000); AID 1645857
# USP17 block – blocks human USP17 ubiquitin-rhodamine cleavage; A8MUK1; purified USP17, Ub-rhodamine cleavage fluorescence, 3 h; inhibition, % at 50 µM; actives 6.5% (n = 47,000); AID 1645855
# USP8 block – blocks human USP8 ubiquitin-rhodamine cleavage; purified USP8, Ub-rhodamine cleavage fluorescence, 30 min; AID 1645853; inhibition, % at 20 µM; P40818; actives 4.2% (n = 47,000)
# * = called active by the depositor; i = inactive; . = no result given. Rule as the data show it: active = inhibition above about 30%; inactive = the rest.
SMILES,USP30 inh,USP10 block,USP28 inh,USP17 block,USP8 block
CCOC(=O)C1CCN(c2nc3ccccc3n2Cc2cccc(F)c2)CC1,-58,-11,-8,6,0
O=C(Cn1c(=O)n(Cc2ccc3c(c2)OCO3)c(=O)c2ncccc21)NCc1ccccc1,85*,-1,62*,76*,38*
O=C(c1ccccc1)N1CCC(c2cccc(Cc3cccc(F)c3)n2)CC1,4,6,43*,4,-10
Cc1ccc(C(=O)O)cc1NC(=O)C(Sc1cccc(NC(=O)c2ccccc2C)c1)c1ccccc1 (stereo not drawn),78*,37*,55*,92*,27
COc1cccc(C(=O)N2CCn3c(nc4ccccc43)CC2C)c1 (stereo not drawn),9,2,0,-7,1
Cc1ccc(-c2nnc3ccc(SCC(=O)N4CCCc5ccccc54)nn23)cc1,30*,-1,18,-4,-4
O=C(Nc1nc2c(ccc3ccccc32)s1)c1cccc(Br)c1,65*,-2,13,47*,36*
Cn1ccnc1CN1CCC([C@@H]2OC(C)(C)C3CC2[C@](C)(O)[C@@H](O)C3)CC1 (stereo partly drawn),32*,5,16,.,0
COc1ccc(NC(=O)Cn2cc(C(=O)c3ccc(F)cc3)c(=O)c3cc(C)ccc32)cc1OC,-1,21,-14,25,55*
O=c1[nH]c(-c2ccccn2)nc2c1CN(Cc1cccn1-c1ccc(O)cc1)CC2,-30,0,-9,-66,-324
Cc1cc(NC(=O)c2cc(-c3ccco3)on2)n(-c2ccccc2)n1,-342,-12,-44,-61,-66
Cc1ccc(-n2nnc(C(=O)Nc3ccccc3)c2C)cc1,16,2,6,49*,0
COc1ccc(CCNC(=O)c2cnc3c(-c4cccc(C)c4)c(C)nn3c2C)cc1OC,-17,-1,39*,0,3
Cc1ccnc(NC(=O)c2ccn(COc3ccc(F)cc3)n2)c1,40*,0,14,10,10
O=C(CNC(=O)c1cc2c(=O)n3ccccc3nc2s1)c1ccccc1,-214,-2,-75,-34,44*
CCS(=O)(=O)N1CCCC1c1nc(C)c2c(n1)N(Cc1ccc(C)cc1)C(=O)CC2 (stereo not drawn),-1,-4,0,-1,6
Cc1cccc(O)c1C(=O)O[C@H](C)c1cccc2nc3c(C(=O)O)cccc3nc12,-2,7,13,38*,-6
COc1cccc(C(=O)NCC(c2ccc(C)o2)N2CCCC2)c1 (stereo not drawn),-46,-1,-16,-9,-3
O=C(COc1ccccc1)Nc1ncc2c(n1)CC(c1ccccc1)CC2=O (stereo not drawn),-3,8,-6,2,21
O=C1CC(c2ccccc2)Cc2nc(NCc3ccco3)ncc21 (stereo not drawn),-24,6,-13,-26,-1
O=[N+]([O-])c1ccc2[nH]cc(S(=O)(=O)Nc3ccc(Cl)cc3)c2c1,4,10,5,-7,-59
Cc1cccc(C(=O)Nc2ccc3c(c2)nc(CCN2CCCCC2)n3C)c1,-20,-4,-13,-14,-2
Cc1nc(N2CCN(C)CC2)ncc1C(=O)Nc1ccccc1,-4,0,-7,-10,-34
Cc1ccccc1OCc1nc2c3c(C)c(C)oc3ncn2n1,-34,-7,9,3,19
CC(C)[C@H](NC(=O)C1CCN(C(=O)[C@@H](N)Cc2ccccc2)CC1)C(=O)NCc1ccc(F)cc1,5,1,-1,-11,-105
SMILES,USP30 inh,USP10 block,USP28 inh,USP17 block,USP8 block
CCNC(=O)c1cn(-c2ccc(S(=O)(=O)N3CCCC(C)C3)cn2)cn1 (stereo not drawn),.,2,.,44*,5
CC(C)c1ccc(OCC(=O)Nc2nonc2-c2ccccc2)cc1,11,10,7,16,11
c1ccc2c(-c3nc(C4CC4)no3)nnc(NC3CCCC3)c2c1,39*,9,36*,13,14
Nc1ncnc(SCc2ccc(Cl)cc2)n1,23,7,4,54*,8
O=C(COc1ccc(-n2cnnn2)cc1)Nc1ccc(F)c(Cl)c1,28,5,17,42*,17
Cc1nc(-c2csc(S(=O)(=O)Nc3cccc(Cl)c3C)c2)no1,15,8,14,12,16
O=c1c2[nH]c3ccc(Cl)cc3c2ncn1CCC1=CCCCC1,-7,-2,-1,7,14
Cc1nn(C)c(C)c1NC(=O)CN1CC2(CCOCC2)Oc2ccccc2C1=O,0,0,-1,1,11
COc1ccc(NC(=O)CSc2cc(N3CCCCC3)ncn2)cc1OC,12,-2,13,1,0
O=S(=O)(c1cccc(Cl)c1)N1CCN(c2cnn3cnnc3c2)CC1,9,1,10,43*,-10
Cc1ccc(C(=O)Nc2ncn(CC(=O)Nc3ccccc3F)n2)cc1,9,1,10,0,-21
Cc1ccc2c(c1)C(=O)N(CC(=O)N1CCC(O)CC1)CC1(CCOCC1)O2,20,1,5,15,22
O=C(Nc1ccc(-n2cccc2)cc1)c1ccc(F)cc1,28,6,4,12,20
O=C(NCc1ccc(F)cc1)c1cccc(Nc2nc3ccccc3n3cnnc23)c1,80*,38*,75*,72*,7
CN(C)S(=O)(=O)Oc1ccc(C(=O)Nc2ccc(F)cc2)cc1,41*,9,32*,40*,20
Cc1ccc(Cn2nc(C)c(C(=O)N3CCCc4ccccc43)c2Cl)cc1,-16,0,10,10,25
COc1ccc(NC(=O)c2nnc(C(=O)NCCN3CCCCCC3)s2)cc1,52*,10,30,46*,-6
Cc1ccc(-c2cnc([C@@H]3COCCN3C3CCNCC3)[nH]2)cc1,1,2,0,-2,-17
COc1ccc(Cl)cc1NC(=O)CSc1nnc(-c2ccoc2C)o1,2,1,4,0,-2
C[C@]12C(=O)N(c3ccccc3C(=O)NC3CCCCC3)C(=O)N1CCc1c2[nH]c2ccccc12,32*,0,6,45*,-1
Cc1cc(C)c2c(NC(=O)c3cccc4ccccc34)nn(C)c2n1,17,3,-4,49*,10
O=S(=O)(c1cnc[nH]1)N1CCc2ccccc2C1,-3,-3,7,3,-6
COc1ccc(NCc2nnc(SCC(=O)Nc3cccc4ccccc34)n2C)cc1,19,5,6,20,45*
Cc1noc(-c2cc(=O)n(CC(=O)NCc3ccccc3Cl)c3ccccc23)n1,-18,-2,-14,-3,4
